Results on 40 sequences are retold here after the supplement of paper PMC6555819.

For one experiment, the system named is THRa homodimer (NR concentration 90 nM). The experiment in a line: PBM binding z-score (relative to random genomic background probes); higher = stronger binding; sequences stand for … in GC…GCGATTGACAGCGTAGAATGAAGG
Put shortly: (§1)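 Binding z-scores take random background probes as their reference. They come from custom Agilent 4×180K protein-binding microarrays incubated 1 h with ligand-free nuclear receptor dimers, with antibodies against each partner (one per run) detecting binding. Scanned fluorescence was regression-normalized.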
For GCTAGCAGGCCATTTGGGTAACTCAATGACGGGC, the PBM binding z-score was -0.78.
In the case of TCATATAGGTAAATGTTAGGTGAAAGTCCGATCT, the PBM binding z-score amounted to 1.58.
The same measure, in the same setting: as for ATCTCTAGGTAACCGAGTTCAGTGAATGCCGAAC, the figure is 0.663; as for TCAGACAGGTGAATGTAACTCAGGTACGCAGTCG, 0.15.
AGAATTAGGTTATTAAGATCAGGGAATTGCGGTC had a PBM binding z-score of 0.502.
In the case of TCTCGGAGCACACGAAAGGTCAGAGCTCGACATC, the PBM binding z-score is -0.342.
Same read-out and setting: as for TCATATGGGTAAATGCTAGGTGAAAGTCCGATCT, the figure is 0.395.
The same measure, in the same setting: the result for ATATGTAGGTTAAGGGTGATTCAGGTTGGTTCGC reads 1.39; that for TGAATGAGGTTATAAGATTAGGGAACGTTGCAAA, 0.15; that for TCTGTTAGGTCAGTTGGTCAGCTAACGAGCTGCC, 1.69.
On the same count and under the same terms, the result for GCTAGCGGGCCATTTGGGTCACTCAATGACGGGC reads 0.129.
CAAACTAGGTCACCAAAGGTCAAAGTCGAATGAC yielded a PBM binding z-score of 2.46.
For TTACCAAGGTGAAAGGTAGTTGATGCACGCCTTG, the PBM binding z-score stood at 0.341.
Same read-out and setting: as for TCGAGTAGGTGACCAATGGGGCATTCAGCTTTCT, the figure is -0.979; as for CTTACTGGGCCACGAAAGGTCATTGATTCAGTGA, 1.15.
ATATGTAGGTTAGCTTGGGTCATTCAGACTAGGC had a PBM binding z-score of 1.36.
Regarding CCTTACGGGTCAAGGTGATAGCACGGGTGGTACG, the PBM binding z-score amounted to 0.765.
GCTTGTAGATCAAGGTTCAGAAAGACTAAGCTAA displayed a PBM binding z-score of -0.807.
On the same count and under the same terms, the result for TCACCAAGGTGAAGGTCGTTGATCCCTCTGTAGA reads 0.819; that for TAGCCTAGGTCATGGGACAGTATACCACGCGAAC, 1.62; that for CCTTGCAGGCCAATCTGGGTCACTCAAGGCTTGA, 0.612.
Turning to TATACAGGGTCAAAGGCCAGGGTACGAATGTCGA, the PBM binding z-score worked out at 1.2.
In the case of CAAACTAGGTCACCGGAAGGTCAAAGACCGCATG, the PBM binding z-score came to 2.95.
In turn, CATACAGGGTCAGCTAGACCAGAGTAGGGACGGC yielded a PBM binding z-score of 0.733.
On to TCTAGTTGGTCACAGAGGTCACACACGACGGGTA, for which the PBM binding z-score was found to be 2.54.
On the same count and under the same terms, as for CCTAATGGGCCAAAGGTCATTGATTCCAATGCTC, the figure is 0.623; as for TAGCCTAGGTCATTGGGCCAGGATAGTACGCATC, 0.55; as for TCTAGCAGGCCAGAGGCTCACTCAAGAGGTACGG, -1.59.
AGATGTAGGTTACATCCGGGTCATTCAGGCTATG had a PBM binding z-score of 2.08.
The same measure, in the same setting: the result for GCTATTAGTTGAAAGGGCAGCCGAATGATTCTCG reads -0.775; that for TAGCCTAGGTCATTTAGGGGCCAGTATAGAAAGC, 0.467; that for CCAGACAGGTGAAGGGTAACTCAGTCTGGTACGC, -0.441.
The same measure, in the same setting: the result for ATCGAAAGGTCGTGAGGCGAGTATACAGAAAGGC reads -0.00887; that for CGTGCAAGGTCATAGGAGGTCAGTGAAGACAGAT, 2.87; that for TCATATAGGTAAAGGTGTAAGTCGAACGATATGA, -0.761.
Take TCTTTTAGATCAATAGAGGTTAAGAAAGTGCGCT: the PBM binding z-score is -0.64.
The sequence ATCTCTAGGTAAAGATAGTCCAGTGAATGCAAAT came in with a PBM binding z-score of 0.315.
On the same count and under the same terms, as for TCAAGTAGGTTAGTCGGGGCATTCAGCCAACATA, the figure is 0.656; as for ATATGTAGGTTAAGGGTCAGTCAGGTTGGTTCGC, 1.68; as for CCTTACGGGTCACTCCAGGATATAGCATCGGAGT, 0.217.

In the next experiment the test system is VDR homodimer (NR concentration 270 nM). The description is as above. Put shortly:
as §1
GCTAGCAGGCCATTTGGGTAACTCAATGACGGGC displayed a PBM binding z-score of -0.461.
Turning to TCATATAGGTAAATGTTAGGTGAAAGTCCGATCT, the PBM binding z-score is 0.982.
Sequence ATCTCTAGGTAACCGAGTTCAGTGAATGCCGAAC had a PBM binding z-score of 4.05.
TCAGACAGGTGAATGTAACTCAGGTACGCAGTCG came in with a PBM binding z-score of 0.463.
Same read-out and setting: the result for AGAATTAGGTTATTAAGATCAGGGAATTGCGGTC reads 0.494; that for TCTCGGAGCACACGAAAGGTCAGAGCTCGACATC, -0.387.
On the same count and under the same terms, as for TCATATGGGTAAATGCTAGGTGAAAGTCCGATCT, the figure is -0.156.
Regarding ATATGTAGGTTAAGGGTGATTCAGGTTGGTTCGC, the PBM binding z-score amounted to 1.41.
TGAATGAGGTTATAAGATTAGGGAACGTTGCAAA registered a PBM binding z-score of 0.323.
TCTGTTAGGTCAGTTGGTCAGCTAACGAGCTGCC: the PBM binding z-score came to 0.469.
Sequence GCTAGCGGGCCATTTGGGTCACTCAATGACGGGC came in with a PBM binding z-score of 0.0296.
CAAACTAGGTCACCAAAGGTCAAAGTCGAATGAC yielded a PBM binding z-score of 3.85.
Same read-out and setting: the result for TTACCAAGGTGAAAGGTAGTTGATGCACGCCTTG reads -0.225.
The same measure, in the same setting: as for TCGAGTAGGTGACCAATGGGGCATTCAGCTTTCT, the figure is -0.776; as for CTTACTGGGCCACGAAAGGTCATTGATTCAGTGA, 1.78.
Same read-out and setting: as for ATATGTAGGTTAGCTTGGGTCATTCAGACTAGGC, the figure is 1.36.
With CCTTACGGGTCAAGGTGATAGCACGGGTGGTACG, the PBM binding z-score amounted to 0.801.
Take GCTTGTAGATCAAGGTTCAGAAAGACTAAGCTAA: the PBM binding z-score is 1.33.
On the same count and under the same terms, as for TCACCAAGGTGAAGGTCGTTGATCCCTCTGTAGA, the figure is 0.342; as for TAGCCTAGGTCATGGGACAGTATACCACGCGAAC, 0.784.
CCTTGCAGGCCAATCTGGGTCACTCAAGGCTTGA yielded a PBM binding z-score of -0.0782.
Same read-out and setting: the result for TATACAGGGTCAAAGGCCAGGGTACGAATGTCGA reads 3.31; that for CAAACTAGGTCACCGGAAGGTCAAAGACCGCATG, 2.59.
On to CATACAGGGTCAGCTAGACCAGAGTAGGGACGGC, for which the PBM binding z-score worked out at 0.573.
Take TCTAGTTGGTCACAGAGGTCACACACGACGGGTA: the PBM binding z-score was determined as 4.18.
Regarding CCTAATGGGCCAAAGGTCATTGATTCCAATGCTC, the PBM binding z-score came to 1.9.
On the same count and under the same terms, the result for TAGCCTAGGTCATTGGGCCAGGATAGTACGCATC reads 0.858; that for TCTAGCAGGCCAGAGGCTCACTCAAGAGGTACGG, -1.07; that for AGATGTAGGTTACATCCGGGTCATTCAGGCTATG, 2.53.
Turning to GCTATTAGTTGAAAGGGCAGCCGAATGATTCTCG, the PBM binding z-score was -0.507.
The same measure, in the same setting: the result for TAGCCTAGGTCATTTAGGGGCCAGTATAGAAAGC reads 1.63; that for CCAGACAGGTGAAGGGTAACTCAGTCTGGTACGC, -0.55.
As to ATCGAAAGGTCGTGAGGCGAGTATACAGAAAGGC, the PBM binding z-score is 0.582.
Still for that read-out and setting: the result for CGTGCAAGGTCATAGGAGGTCAGTGAAGACAGAT reads 4.63; that for TCATATAGGTAAAGGTGTAAGTCGAACGATATGA, -0.275.
On the same count and under the same terms, as for TCTTTTAGATCAATAGAGGTTAAGAAAGTGCGCT, the figure is 0.459; as for ATCTCTAGGTAAAGATAGTCCAGTGAATGCAAAT, 0.0378.
TCAAGTAGGTTAGTCGGGGCATTCAGCCAACATA returned a PBM binding z-score of 0.907.
Same read-out and setting: the result for ATATGTAGGTTAAGGGTCAGTCAGGTTGGTTCGC reads 2.75.
The same measure, in the same setting: the result for CCTTACGGGTCACTCCAGGATATAGCATCGGAGT reads 1.23.
